Results published in article PMC7862700, “An all-to-all approach to the identification of sequence-specific readers for epigenetic DNA modifications on cytosine”.

Experiments:
Test in all cases: DAPPL (digital affinity profiling via proximity ligation, sequencing); 10 mM Tris-HCl pH 7.5, 50 mM NaCl, 1 mM DTT, 4% glycerol, room temperature, 30 min; GST-TFs on glutathione beads, 16-mer random dsDNA library, 0.1% formaldehyde crosslink after washing; high values mean tight binding
[1] = biological target: T1, FLI1 (Homo sapiens, UniProt Q01543 1-452); settings: protein: recombinant; tags: N-terminal GST; dsDNA, one strand shown
T1 sequence: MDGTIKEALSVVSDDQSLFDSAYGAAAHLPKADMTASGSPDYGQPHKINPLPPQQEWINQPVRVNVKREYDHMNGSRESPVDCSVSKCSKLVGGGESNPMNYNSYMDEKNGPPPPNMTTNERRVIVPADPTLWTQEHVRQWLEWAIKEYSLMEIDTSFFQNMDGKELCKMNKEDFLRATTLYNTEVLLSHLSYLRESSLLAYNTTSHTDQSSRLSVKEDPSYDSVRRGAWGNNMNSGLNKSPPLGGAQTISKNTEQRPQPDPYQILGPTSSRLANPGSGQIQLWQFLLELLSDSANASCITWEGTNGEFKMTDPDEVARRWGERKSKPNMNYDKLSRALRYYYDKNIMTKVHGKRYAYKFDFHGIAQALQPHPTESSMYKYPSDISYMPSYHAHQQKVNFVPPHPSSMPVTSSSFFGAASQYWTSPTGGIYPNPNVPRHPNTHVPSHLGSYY
Method in brief: (§1)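 In yeast, human transcription factors were expressed with a GST fusion, then pulled down on glutathione beads and given DNA barcodes. Pooled with a tag-only sample, they were exposed to 200 nmole of a 16-mer random double-stranded DNA library (Tris/NaCl/DTT/glycerol buffer, room temperature, 30 min), washed, crosslinked with 0.1% formaldehyde, proximity-ligated using BsaI/T4 ligase for 1 h at 37 °C, PCR-amplified and read on an Illumina NextSeq500. Each hexamer's frequency of reads for a factor, divided by the matching frequency for the tag-only sample, gives the binding signal.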

[2] = biological target: T2, ELK1 (Homo sapiens, UniProt P19419 1-428); settings: protein: recombinant; tags: N-terminal GST; dsDNA, one strand shown
T2 sequence: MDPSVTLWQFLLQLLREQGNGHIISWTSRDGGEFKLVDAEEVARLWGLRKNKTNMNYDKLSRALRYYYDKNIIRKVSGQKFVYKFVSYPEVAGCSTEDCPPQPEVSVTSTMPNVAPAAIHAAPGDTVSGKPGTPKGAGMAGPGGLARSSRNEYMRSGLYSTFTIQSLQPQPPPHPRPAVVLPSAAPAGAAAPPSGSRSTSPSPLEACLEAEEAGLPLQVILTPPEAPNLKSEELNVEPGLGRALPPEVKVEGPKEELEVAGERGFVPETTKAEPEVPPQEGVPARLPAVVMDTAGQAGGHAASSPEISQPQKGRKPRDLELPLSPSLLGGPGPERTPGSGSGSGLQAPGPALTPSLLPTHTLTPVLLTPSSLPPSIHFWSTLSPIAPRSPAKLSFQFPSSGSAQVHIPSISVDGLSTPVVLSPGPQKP
Method in brief: as §1

[3] = biological target: T3, GABPA (Homo sapiens, UniProt Q06546 1-454); settings: protein: recombinant; tags: N-terminal GST; dsDNA, one strand shown
T3 sequence: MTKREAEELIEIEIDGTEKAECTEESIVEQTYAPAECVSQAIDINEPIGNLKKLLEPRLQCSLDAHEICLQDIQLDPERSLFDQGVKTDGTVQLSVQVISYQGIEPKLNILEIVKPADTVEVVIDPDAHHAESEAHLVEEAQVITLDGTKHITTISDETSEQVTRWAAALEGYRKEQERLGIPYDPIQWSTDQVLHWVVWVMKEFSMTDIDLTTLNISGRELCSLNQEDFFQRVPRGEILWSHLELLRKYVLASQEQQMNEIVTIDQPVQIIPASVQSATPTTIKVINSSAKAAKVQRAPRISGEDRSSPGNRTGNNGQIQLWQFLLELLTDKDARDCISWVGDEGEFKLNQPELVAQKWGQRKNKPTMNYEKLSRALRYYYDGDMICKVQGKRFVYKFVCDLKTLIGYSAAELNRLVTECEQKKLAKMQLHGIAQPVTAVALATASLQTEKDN
Method in brief: as §1

[4] = biological target: T4, ERG (Homo sapiens, UniProt P11308 1-479); settings: protein: recombinant; tags: N-terminal GST; dsDNA, one strand shown
T4 sequence: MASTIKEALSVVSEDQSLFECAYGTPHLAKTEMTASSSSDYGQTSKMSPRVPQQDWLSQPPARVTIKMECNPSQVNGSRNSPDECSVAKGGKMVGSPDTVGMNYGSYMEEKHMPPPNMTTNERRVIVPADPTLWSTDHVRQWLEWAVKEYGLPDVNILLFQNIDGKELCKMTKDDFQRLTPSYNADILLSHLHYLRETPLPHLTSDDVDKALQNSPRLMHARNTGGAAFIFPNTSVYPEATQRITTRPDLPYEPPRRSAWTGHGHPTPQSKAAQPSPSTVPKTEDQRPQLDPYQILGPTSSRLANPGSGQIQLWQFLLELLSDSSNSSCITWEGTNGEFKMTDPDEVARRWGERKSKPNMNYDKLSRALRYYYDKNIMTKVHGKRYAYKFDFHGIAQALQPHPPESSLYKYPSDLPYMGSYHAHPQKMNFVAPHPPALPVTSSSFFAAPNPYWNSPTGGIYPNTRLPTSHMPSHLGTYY
Method in brief: as §1

[5] = biological target: ELF1 (Homo sapiens, UniProt P32519 1-619); settings: protein: recombinant; tags: N-terminal GST; dsDNA, one strand shown
ELF1, sequence (P32519 whole entry): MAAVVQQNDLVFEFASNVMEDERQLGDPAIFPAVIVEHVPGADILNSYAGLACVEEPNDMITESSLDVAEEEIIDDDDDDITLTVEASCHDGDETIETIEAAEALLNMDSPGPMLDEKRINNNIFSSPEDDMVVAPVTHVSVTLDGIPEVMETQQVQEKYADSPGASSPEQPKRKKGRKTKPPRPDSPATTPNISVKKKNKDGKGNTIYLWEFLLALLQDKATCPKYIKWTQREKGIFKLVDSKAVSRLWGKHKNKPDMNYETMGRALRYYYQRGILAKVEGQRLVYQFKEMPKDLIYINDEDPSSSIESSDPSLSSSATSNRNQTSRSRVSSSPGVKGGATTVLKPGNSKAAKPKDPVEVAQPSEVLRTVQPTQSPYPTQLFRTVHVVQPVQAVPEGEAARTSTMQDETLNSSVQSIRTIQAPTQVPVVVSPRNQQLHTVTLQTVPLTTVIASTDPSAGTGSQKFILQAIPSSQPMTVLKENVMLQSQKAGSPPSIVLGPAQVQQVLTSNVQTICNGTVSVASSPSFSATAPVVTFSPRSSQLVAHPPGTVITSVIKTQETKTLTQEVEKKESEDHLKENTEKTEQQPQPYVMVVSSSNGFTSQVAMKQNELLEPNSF
Method in brief: as §1

[6] = biological target: T5, EHF (Homo sapiens, UniProt Q9NZC4 1-300); settings: protein: recombinant; tags: N-terminal GST; dsDNA, one strand shown
T5 sequence: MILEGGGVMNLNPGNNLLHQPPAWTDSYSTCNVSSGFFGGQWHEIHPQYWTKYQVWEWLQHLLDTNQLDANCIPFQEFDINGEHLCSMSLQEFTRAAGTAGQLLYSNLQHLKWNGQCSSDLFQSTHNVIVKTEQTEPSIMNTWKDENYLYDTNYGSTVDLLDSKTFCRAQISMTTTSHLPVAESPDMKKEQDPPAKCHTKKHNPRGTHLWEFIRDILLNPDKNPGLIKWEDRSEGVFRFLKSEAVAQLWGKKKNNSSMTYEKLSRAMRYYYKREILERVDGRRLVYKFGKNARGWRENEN
Method in brief: as §1

[7] = biological target: SPI1 (Homo sapiens, UniProt P17947 1-270); settings: protein: recombinant; tags: N-terminal GST; dsDNA, one strand shown
Method in brief: as §1

[8] = biological target: T6, ELK3 (Homo sapiens, UniProt P41970 1-407); settings: protein: recombinant; tags: N-terminal GST; dsDNA, one strand shown
T6 sequence: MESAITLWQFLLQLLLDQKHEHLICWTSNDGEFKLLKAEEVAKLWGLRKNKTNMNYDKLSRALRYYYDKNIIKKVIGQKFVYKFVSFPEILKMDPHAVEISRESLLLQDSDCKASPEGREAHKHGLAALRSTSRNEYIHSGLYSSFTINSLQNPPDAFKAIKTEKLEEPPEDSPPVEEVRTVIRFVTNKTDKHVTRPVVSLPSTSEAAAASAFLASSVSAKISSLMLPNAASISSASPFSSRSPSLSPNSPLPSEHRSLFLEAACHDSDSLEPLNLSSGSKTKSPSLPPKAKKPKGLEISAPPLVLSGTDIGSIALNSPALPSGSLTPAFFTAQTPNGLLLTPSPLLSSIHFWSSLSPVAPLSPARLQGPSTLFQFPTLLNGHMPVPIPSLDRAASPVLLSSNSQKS
Method in brief: as §1

[9] = biological target: T7, FEV (Homo sapiens, UniProt Q99581 1-238); settings: protein: recombinant; tags: N-terminal GST; dsDNA, one strand shown
T7 sequence: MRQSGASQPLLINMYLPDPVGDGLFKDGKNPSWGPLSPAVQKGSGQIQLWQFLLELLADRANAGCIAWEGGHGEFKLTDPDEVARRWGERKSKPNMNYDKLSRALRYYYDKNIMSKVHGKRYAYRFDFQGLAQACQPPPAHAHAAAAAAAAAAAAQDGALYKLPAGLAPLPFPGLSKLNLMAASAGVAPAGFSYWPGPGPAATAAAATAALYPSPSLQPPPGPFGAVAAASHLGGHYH
Method in brief: as §1

[10] = biological target: ETV5 (Homo sapiens, UniProt P41161 1-510); settings: protein: recombinant; tags: N-terminal GST; dsDNA, one strand shown
ETV5, sequence (P41161 whole entry): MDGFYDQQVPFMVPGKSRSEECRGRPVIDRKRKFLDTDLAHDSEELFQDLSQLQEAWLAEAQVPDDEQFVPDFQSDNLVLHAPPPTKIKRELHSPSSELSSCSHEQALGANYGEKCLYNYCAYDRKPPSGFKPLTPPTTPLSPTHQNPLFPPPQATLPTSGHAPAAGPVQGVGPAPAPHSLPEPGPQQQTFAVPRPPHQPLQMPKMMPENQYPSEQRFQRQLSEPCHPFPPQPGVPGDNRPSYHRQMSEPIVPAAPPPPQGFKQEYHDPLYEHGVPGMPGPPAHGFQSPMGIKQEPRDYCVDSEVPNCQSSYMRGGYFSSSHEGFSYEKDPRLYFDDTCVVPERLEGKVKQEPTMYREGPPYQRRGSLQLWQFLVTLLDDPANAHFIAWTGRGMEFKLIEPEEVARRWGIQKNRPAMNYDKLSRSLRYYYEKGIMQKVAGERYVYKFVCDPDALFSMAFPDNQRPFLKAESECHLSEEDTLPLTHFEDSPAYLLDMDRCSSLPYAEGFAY
Method in brief: as §1

[11] = biological target: HSF1 (Homo sapiens, UniProt Q00613 1-529); settings: protein: recombinant; tags: N-terminal GST; chain copies: 3; dsDNA, one strand shown
HSF1, sequence (Q00613 whole entry): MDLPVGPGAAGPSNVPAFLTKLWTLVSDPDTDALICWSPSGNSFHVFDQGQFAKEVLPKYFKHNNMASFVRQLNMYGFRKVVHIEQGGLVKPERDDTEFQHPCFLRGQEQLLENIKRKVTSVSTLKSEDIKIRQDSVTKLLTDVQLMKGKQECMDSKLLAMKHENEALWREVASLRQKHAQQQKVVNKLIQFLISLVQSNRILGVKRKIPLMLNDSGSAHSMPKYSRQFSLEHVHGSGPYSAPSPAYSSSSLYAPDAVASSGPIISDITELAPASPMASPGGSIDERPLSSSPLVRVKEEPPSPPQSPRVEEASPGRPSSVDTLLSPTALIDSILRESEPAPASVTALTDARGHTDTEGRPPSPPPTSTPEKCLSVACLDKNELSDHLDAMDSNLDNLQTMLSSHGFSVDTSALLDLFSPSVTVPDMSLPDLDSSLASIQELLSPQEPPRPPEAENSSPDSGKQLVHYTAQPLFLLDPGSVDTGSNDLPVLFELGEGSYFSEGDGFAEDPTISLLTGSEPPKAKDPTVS
Method in brief: as §1

[12] = biological target: ELF4 (Homo sapiens, UniProt Q99607 1-663); settings: protein: recombinant; tags: N-terminal GST; dsDNA, one strand shown
ELF4, sequence (Q99607 whole entry): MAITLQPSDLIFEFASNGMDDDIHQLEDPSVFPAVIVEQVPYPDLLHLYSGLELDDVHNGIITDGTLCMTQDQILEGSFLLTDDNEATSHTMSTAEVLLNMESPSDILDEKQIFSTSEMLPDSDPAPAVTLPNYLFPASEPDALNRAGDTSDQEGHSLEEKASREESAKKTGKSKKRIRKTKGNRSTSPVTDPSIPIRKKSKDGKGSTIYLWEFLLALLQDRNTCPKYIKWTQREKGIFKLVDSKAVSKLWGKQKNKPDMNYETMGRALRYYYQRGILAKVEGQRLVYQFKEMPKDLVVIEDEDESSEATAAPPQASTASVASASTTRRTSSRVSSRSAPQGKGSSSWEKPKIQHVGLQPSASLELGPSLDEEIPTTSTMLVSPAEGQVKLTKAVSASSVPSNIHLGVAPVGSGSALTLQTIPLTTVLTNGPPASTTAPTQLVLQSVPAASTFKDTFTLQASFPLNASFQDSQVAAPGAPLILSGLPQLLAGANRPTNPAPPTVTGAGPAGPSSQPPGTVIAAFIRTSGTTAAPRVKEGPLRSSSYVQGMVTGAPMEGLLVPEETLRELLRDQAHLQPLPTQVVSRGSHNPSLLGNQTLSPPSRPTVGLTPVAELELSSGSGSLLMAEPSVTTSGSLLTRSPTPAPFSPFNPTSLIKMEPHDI
Method in brief: as §1

[13] = biological target: T8, ETV2 (Homo sapiens, UniProt O00321 1-342); settings: protein: recombinant; tags: N-terminal GST; dsDNA, one strand shown
T8 sequence: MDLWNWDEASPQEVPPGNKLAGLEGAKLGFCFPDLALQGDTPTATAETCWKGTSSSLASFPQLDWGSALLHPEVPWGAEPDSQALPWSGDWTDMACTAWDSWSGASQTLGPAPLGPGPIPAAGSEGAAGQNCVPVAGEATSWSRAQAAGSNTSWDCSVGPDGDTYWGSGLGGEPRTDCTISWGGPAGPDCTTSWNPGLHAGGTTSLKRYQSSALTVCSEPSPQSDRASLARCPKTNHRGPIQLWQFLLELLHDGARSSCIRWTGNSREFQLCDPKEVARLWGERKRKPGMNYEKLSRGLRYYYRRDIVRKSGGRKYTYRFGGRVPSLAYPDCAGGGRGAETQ
Method in brief: as §1

[14] = biological target: CRX (Homo sapiens, UniProt O43186 1-299); settings: protein: recombinant; tags: N-terminal GST; dsDNA, one strand shown
CRX, sequence (O43186 whole entry): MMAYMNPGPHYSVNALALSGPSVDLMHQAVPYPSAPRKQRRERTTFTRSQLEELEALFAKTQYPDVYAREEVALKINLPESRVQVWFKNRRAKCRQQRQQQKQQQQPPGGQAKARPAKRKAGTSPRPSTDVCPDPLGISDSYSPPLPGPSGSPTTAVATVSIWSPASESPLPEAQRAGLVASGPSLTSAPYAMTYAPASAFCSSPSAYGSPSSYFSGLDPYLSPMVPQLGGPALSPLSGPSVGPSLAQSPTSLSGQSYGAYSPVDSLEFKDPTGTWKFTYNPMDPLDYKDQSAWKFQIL
Method in brief: as §1

[15] = biological target: ETV1 (Homo sapiens, UniProt P50549 1-477); settings: protein: recombinant; tags: N-terminal GST; dsDNA, one strand shown
ETV1, sequence (P50549 whole entry): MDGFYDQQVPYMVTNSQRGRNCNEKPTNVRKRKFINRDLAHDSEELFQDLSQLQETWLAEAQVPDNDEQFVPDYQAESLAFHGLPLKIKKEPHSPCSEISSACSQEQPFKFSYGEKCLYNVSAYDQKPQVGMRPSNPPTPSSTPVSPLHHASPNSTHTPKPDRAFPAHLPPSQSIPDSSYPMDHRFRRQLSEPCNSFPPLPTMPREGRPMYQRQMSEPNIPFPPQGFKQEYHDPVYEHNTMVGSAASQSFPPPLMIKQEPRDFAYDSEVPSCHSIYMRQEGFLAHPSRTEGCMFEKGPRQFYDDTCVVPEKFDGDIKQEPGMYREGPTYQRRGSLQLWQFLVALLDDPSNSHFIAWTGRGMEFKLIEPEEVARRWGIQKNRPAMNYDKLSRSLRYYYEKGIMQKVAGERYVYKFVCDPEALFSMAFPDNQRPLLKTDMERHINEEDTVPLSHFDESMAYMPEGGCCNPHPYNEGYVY
Method in brief: as §1

[16] = biological target: SPIB (Homo sapiens, UniProt Q01892 1-262); settings: protein: recombinant; tags: N-terminal GST; dsDNA, one strand shown
SPIB, sequence (Q01892 whole entry): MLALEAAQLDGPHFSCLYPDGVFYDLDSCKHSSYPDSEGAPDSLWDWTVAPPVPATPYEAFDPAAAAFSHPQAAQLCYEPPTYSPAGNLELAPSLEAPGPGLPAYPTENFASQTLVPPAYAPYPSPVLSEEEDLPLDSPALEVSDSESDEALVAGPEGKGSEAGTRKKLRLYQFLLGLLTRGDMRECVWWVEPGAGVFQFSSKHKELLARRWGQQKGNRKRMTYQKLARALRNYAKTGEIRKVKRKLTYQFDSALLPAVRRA
Method in brief: as §1

[17] = biological target: T9, ELK4 (Homo sapiens, UniProt P28324-2 1-405); settings: protein: recombinant; tags: N-terminal GST; dsDNA, one strand shown
T9 sequence: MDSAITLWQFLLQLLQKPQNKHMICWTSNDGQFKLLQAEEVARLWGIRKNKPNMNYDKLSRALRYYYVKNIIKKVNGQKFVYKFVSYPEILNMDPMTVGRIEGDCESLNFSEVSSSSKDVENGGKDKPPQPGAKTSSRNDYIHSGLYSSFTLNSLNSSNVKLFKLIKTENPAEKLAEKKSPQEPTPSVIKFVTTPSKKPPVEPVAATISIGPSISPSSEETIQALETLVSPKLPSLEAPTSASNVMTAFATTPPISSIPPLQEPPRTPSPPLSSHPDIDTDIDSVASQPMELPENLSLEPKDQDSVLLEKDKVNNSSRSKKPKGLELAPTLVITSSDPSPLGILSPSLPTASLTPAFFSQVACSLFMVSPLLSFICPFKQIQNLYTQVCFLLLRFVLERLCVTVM
Method in brief: as §1

[18] = biological target: T10, ELF3 (Homo sapiens, UniProt P78545 1-371); settings: protein: recombinant; tags: N-terminal GST; dsDNA, one strand shown
T10 sequence: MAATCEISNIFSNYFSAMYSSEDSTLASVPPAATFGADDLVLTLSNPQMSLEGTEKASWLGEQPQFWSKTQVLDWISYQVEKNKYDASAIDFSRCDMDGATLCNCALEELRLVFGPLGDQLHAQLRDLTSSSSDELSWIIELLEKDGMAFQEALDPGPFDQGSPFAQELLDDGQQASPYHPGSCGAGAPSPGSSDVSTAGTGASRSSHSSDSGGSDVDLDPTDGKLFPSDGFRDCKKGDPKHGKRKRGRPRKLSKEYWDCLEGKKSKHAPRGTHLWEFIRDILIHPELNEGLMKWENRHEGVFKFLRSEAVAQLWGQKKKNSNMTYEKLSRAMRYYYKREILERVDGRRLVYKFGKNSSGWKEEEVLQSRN
Method in brief: as §1

| Sequence | binding signal [1] | binding signal [2] | binding signal [3] | binding signal [4] | binding signal [5] | binding signal [6] | binding signal [7] | binding signal [8] | binding signal [9] | binding signal [10] | binding signal [11] | binding signal [12] | binding signal [13] | binding signal [14] | binding signal [15] | binding signal [16] | binding signal [17] | binding signal [18] |
| --- | --- | --- | --- | --- | --- | --- | --- | --- | --- | --- | --- | --- | --- | --- | --- | --- | --- | --- |
| TTGCGC | 1.23 fold enrichment (6-mer frequency, TF over GST control) | 1.17 fold enrichment (6-mer frequency, TF over GST control) | 1.1 fold enrichment (6-mer frequency, TF over GST control) | 1.02 fold enrichment (6-mer frequency, TF over GST control) | 1.1 fold enrichment (6-mer frequency, TF over GST control) | 1.12 fold enrichment (6-mer frequency, TF over GST control) | 1.06 fold enrichment (6-mer frequency, TF over GST control) | 1.04 fold enrichment (6-mer frequency, TF over GST control) | 1.05 fold enrichment (6-mer frequency, TF over GST control) | 1.11 fold enrichment (6-mer frequency, TF over GST control) | 1.05 fold enrichment (6-mer frequency, TF over GST control) | 1.06 fold enrichment (6-mer frequency, TF over GST control) | 1.11 fold enrichment (6-mer frequency, TF over GST control) | 1.05 fold enrichment (6-mer frequency, TF over GST control) | 1.16 fold enrichment (6-mer frequency, TF over GST control) | – | – | – |
| CAGATT | 1.07 fold enrichment (6-mer frequency, TF over GST control) | 1.05 fold enrichment (6-mer frequency, TF over GST control) | – | 1.06 fold enrichment (6-mer frequency, TF over GST control) | 1 fold enrichment (6-mer frequency, TF over GST control) | 1.01 fold enrichment (6-mer frequency, TF over GST control) | 1.03 fold enrichment (6-mer frequency, TF over GST control) | 1.12 fold enrichment (6-mer frequency, TF over GST control) | 1 fold enrichment (6-mer frequency, TF over GST control) | 1 fold enrichment (6-mer frequency, TF over GST control) | 1.75 fold enrichment (6-mer frequency, TF over GST control) | 1.06 fold enrichment (6-mer frequency, TF over GST control) | 1.02 fold enrichment (6-mer frequency, TF over GST control) | 2.1 fold enrichment (6-mer frequency, TF over GST control) | 1.03 fold enrichment (6-mer frequency, TF over GST control) | 1.02 fold enrichment (6-mer frequency, TF over GST control) | 1.01 fold enrichment (6-mer frequency, TF over GST control) | 1.06 fold enrichment (6-mer frequency, TF over GST control) |
